Experiment [1] is described as follows: Nuclear factor erythroid 2-related factor 2/antioxidant responsive element (Nrf2/ARE) small molecule agonists: qHTS cell viability counter screen in human keratinocytes (AID 1919968; active means well fitted curve in the direction sought with a large enough effect in the repeat runs; an effect the other way counts as inactive or inconclusive; further: nearly all actives have a fitted effect of over 55% in size). In short, it runs like this: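 Fluorescence read-out from CellTiter-Fluor after 1 h at 37 C. Wells held HaCaT-derived ARE-luciferase reporter cells (1,500/well) treated 23 h with DMSO-dissolved compounds. Run in the same wells as the luciferase agonist read.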
In general terms: In qHTS, concentration-response curves come from the screen itself.

Experiment [2] is described as follows: Nuclear factor erythroid 2-related factor 2/antioxidant responsive element (Nrf2/ARE) small molecule agonists: luciferase reporter gene qHTS assay in human keratinocytes (AID 1919969; further: nearly all actives have a fitted effect of over 35% in size). (Reporter assays use an easily measured gene product as a stand-in for the process of interest.)
Experiment [3] has as its target Gonadotropin-releasing hormone receptor (Homo sapiens) (UniProt P30968). Briefly: Human gonadotropin-releasing hormone receptor (GnRHR) small molecule agonists, calcium flux assay in GnRHR-HEK293 cells (AID 1920063). Further: nearly all actives have a fitted effect of over 35% in size. In short, it runs like this: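 Calcium-dye fluorescence, Ex/Em=480/540, recorded every 1 sec over 3 min after compound addition to GnRHR-HEK293 cells. Cells had been seeded 18 hours earlier and dye-loaded for 1 hour at 37 C. Fifteen concentrations, triplicates.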
Background: Calcium assays in cells follow changes in intracellular calcium, usually with a dye or a luminescent sensor.

The target of experiment [4] is KiSS-1 receptor (Homo sapiens) (UniProt Q969F8). Put plainly: Human kisspeptin (KISS1R) small molecule agonists, calcium flux assay in KISS1R-HEK293 cells (AID 1920064; active means well fitted curve in the direction sought with a large enough effect in the repeat runs; an effect the other way counts as inactive or inconclusive). In short, it runs like this: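 Calcium flux read-out: kinetic fluorescence at Ex/Em=480/540, 1 s intervals over 3 min, after pin-tool compound addition to dye-loaded KISS1R-HEK293 cells. Fifteen concentrations, triplicates.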
KiSS-1 receptor (Homo sapiens), sequence (Q969F8 whole entry, looked up): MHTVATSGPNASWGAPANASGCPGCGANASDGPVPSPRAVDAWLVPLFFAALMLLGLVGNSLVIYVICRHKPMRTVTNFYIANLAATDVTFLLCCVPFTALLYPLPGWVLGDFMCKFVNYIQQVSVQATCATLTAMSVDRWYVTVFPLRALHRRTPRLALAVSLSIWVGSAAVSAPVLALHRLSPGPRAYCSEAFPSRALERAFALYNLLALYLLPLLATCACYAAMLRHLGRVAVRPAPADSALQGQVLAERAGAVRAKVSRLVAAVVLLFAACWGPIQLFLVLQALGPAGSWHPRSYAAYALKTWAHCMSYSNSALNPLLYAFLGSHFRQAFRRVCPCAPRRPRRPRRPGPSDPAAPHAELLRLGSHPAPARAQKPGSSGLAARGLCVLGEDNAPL

Experiment [5] in a line: G protein-coupled receptor (GPCR) small molecule agonists, calcium flux assay: HEK293 wild type cell line counter screen (AID 1920065). In short, it runs like this: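 Agonist mode; 18 h seeding at 37 C, 1 h dye load at 37 C; compounds pinned from DMSO, ATP as positive control; kinetic fluorescence 480/540 nm, 3 min, 1 s reads; 15 concentrations, triplicate.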
Experiment [6] in a line: p53 small molecule agonists, cell-based qHTS assay with human liver microsomes (AID 1963577). In short, it runs like this:
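Compounds act here after metabolic activation: human liver microsomes and NADPH, both at 0.5 mg/mL final, were co-added to p53RE-bla cells. Incubation ran 16 h at 37 C, followed by LiveBLAzer detection.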

A short description of experiment [7]: p53 small molecule agonists, cell-based qHTS assay with rat liver microsomes (AID 1963578). In short, it runs like this: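 Read-out is beta-lactamase reporter fluorescence (LiveBLAzer, 2 h, room temperature, dark) in p53RE-bla cells treated 16 h at 37 C with compound, rat liver microsomes and NADPH, both 0.5 mg/mL final.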
Experiment [8] is described as follows: p53 small molecule agonists, cell-based qHTS assay with human liver microsomes: qHTS cell viability counter screen (AID 1963579). Further: nearly all actives have a fitted effect of over 45% in size. In short, it runs like this:
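Cells carrying the p53 response-element beta-lactamase reporter are treated for 16 h at 37 C with test compounds in the presence of human liver microsomes and NADPH (both 0.5 mg/mL final); ATP-based CellTiter-Glo luminescence then reports viability.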

Experiment [9] is described as follows: p53 small molecule agonists, cell-based qHTS assay with rat liver microsomes: qHTS cell viability counter screen (AID 1963580). Further: nearly all actives have a fitted effect of over 45% in size. In short, it runs like this:
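Luminescent ATP readout (CellTiter-Glo, 30 min at room temperature) reports viability of p53RE-bla HCT-116 cells after 16 h at 37 C with test compounds under metabolic activation by rat liver microsomes and NADPH at 0.5 mg/mL final each.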

The nature of experiment [10]: p53 small molecule agonists, cell-based qHTS assay: qHTS cell viability counter screen (AID 1963581). Further: nearly all actives have a fitted effect of over 45% in size. In short, it runs like this: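 Cytotoxicity read-out: ATP-based luminescence (CellTiter-Glo, 30 min RT) measured in the same wells as the p53 reporter assay, HCT-116 p53RE-bla cells, 16 h compound exposure at 37 C.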
Experiment [11] in a line: p53 small molecule agonists, cell-based qHTS assay (AID 1963582; active means well fitted activation curve with a large enough effect in the signal ratio in the repeat runs, not every such curve was filed as active; the % refers to the signal ratio). In short, it runs like this:
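Fluorescence intensity read-out of a beta-lactamase reporter under a p53 response element. Cells were exposed to DMSO-dissolved compounds for 16 h at 37 C, then developed with FRET substrate for 2 h at RT.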

In experiment [12] the target is 5-hydroxytryptamine receptor 2A (Homo sapiens) (UniProt P28223). Briefly: 5-hydroxytryptamine receptor 2A (HTR2A) small molecule antagonists, cell-based qHTS assay (AID 1963586). Further: nearly all actives have a fitted effect of over 45% in size. In short, it runs like this:
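CHO cells stably expressing human HTR2A were plated for 18 h at 37 C, then loaded with calcium dye for 1 h. Compounds were preincubated 5 min at room temperature before DOI (4 nM solution) was added. Kinetic fluorescence was read for 3 min.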

The target is the same in experiment [13]. Put plainly: 5-hydroxytryptamine receptor 2A (HTR2A) small molecule agonists, cell-based qHTS assay (AID 1963587). Further: nearly all actives have a fitted effect of over 30% in size. In short, it runs like this:
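HTR2A-CHO cells, plated 18 h at 37 C/5% CO2, dye-loaded 1 h at 37 C; compounds in DMSO added by pin tool (agonist mode). Intracellular calcium flux read as kinetic fluorescence on FDSS over 2 min at 1 s intervals.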

In experiment [14] the target is Muscarinic acetylcholine receptor M1 (Homo sapiens) (UniProt P11229). Briefly: Cholinergic receptor muscarinic 1 (CHRM1) small molecule antagonists, cell-based qHTS assay (AID 1963588). Further: nearly all actives have a fitted effect of over 40% in size. Further: potency means the concentration at half of the fitted maximal effect. In short, it runs like this:
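Compounds were tested at 15 concentrations in three independent runs. Dye-loaded CHRM1-CHO cells were exposed 5 min at room temperature before stimulation by acetylcholine added at 50nM. Intracellular calcium was read kinetically on FDSS for 3 min.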

For experiment [15] the target is unchanged. Briefly: Cholinergic receptor muscarinic 1 (CHRM1) small molecule agonists, cell-based qHTS assay (AID 1963589). Further: nearly all actives have a fitted effect of over 35% in size. In short, it runs like this: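 Calcium flux read-out: kinetic fluorescence at 1 sec intervals after pin-tool compound addition to dye-loaded CHRM1-CHO cells (human M1). Agonist mode; 15 concentrations tested in triplicate independent runs.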

A short description of experiment [16]: cAMP Responsive Elements (CRE) small molecule agonists, cell-based qHTS assay (AID 1963590). In short, it runs like this: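 Beta-lactamase reporter readout: LiveBLAzer B/G FRET substrate, 2 h at room temperature, added after 3 h compound treatment of CRE-bla HEK 293T cells at 37 C/5% CO2.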
For experiment [17], the target named is Beta-2 adrenergic receptor (Homo sapiens) (UniProt P07550). Briefly: Adrenergic beta2 receptor (ADRB2) small molecule antagonists, cell-based qHTS assay (AID 1963592). Further: series mostly up to about 92 µM; nearly all actives have a fitted effect of over 50% in size. In short, it runs like this: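 Assay format: CHO-ADRB2 cells, 18-20hr seeding at 37C/5% CO2, then compound plus 1nM isoproterenol agonist mix for 0.5hr RT. Homogeneous time-resolved fluorescence cAMP detection after 1hr, expressed as 665/615 nm ratio.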
Beta-2 adrenergic receptor (Homo sapiens), sequence (P07550 whole entry, looked up): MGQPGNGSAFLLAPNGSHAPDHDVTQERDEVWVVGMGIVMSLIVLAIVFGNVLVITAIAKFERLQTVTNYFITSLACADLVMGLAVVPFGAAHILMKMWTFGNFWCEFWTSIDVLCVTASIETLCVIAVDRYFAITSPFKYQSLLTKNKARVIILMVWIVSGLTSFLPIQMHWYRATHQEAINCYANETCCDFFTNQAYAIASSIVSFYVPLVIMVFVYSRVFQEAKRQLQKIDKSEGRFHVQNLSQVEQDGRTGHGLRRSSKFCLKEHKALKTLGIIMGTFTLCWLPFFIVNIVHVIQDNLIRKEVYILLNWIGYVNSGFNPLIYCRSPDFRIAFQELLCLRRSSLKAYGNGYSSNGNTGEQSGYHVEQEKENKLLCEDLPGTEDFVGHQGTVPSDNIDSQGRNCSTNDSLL

Experiment [18] addresses D(2) dopamine receptor (Homo sapiens) (UniProt P14416). Put plainly: Dopamine D2 receptor (DRD2) small molecule agonists, cell-based qHTS assay (AID 1963594). Further: nearly all actives have a fitted effect of over 35% in size. In short, it runs like this:
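HEK293 cells stably expressing DRD2 were cultured 24 h at 37 C, then given Ro20-1724 (0.1 mM final) and compounds for 10 min at room temperature. NKH477 (200nM) was then added for 30 min. cAMP was read by HTRF.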

Experiment [19] shares this target. Briefly: Dopamine D2 receptor (DRD2) small molecule antagonists, cell-based qHTS assay (AID 1963595; active means well fitted inhibition curve with a large enough effect in the signal ratio in the repeat runs, with a control signal flat; the % refers to the signal ratio). In short, it runs like this: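 Stable D2 receptor HEK293 line, 24 h after seeding. Compound preincubated 10 min, then quinpirole (12 nM) with forskolin analogue NKH477 (200 nM), 30 min, room temperature. Detection by time-resolved FRET of cAMP.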
The nature of experiment [20]: cAMP Responsive Elements (CRE) small molecule antagonists, cell-based qHTS assay (AID 1963591; active means well fitted inhibition curve with a large enough effect in the signal ratio in the repeat runs, not every such curve was filed as active; the % refers to the signal ratio). In short, it runs like this:
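HEK293T CRE-bla; 18 h preincubation; compound pin-transfer; NKH477 0.25 uM final, 3 h, 37 C; LiveBLAzer FRET substrate 2 h RT.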

Results filed as inconclusive are left out. Activity calls are given as the source filed them. Unless noted, the call rests on the fitted dose curve.

5-hydroxytryptamine receptor 2A (Homo sapiens), sequence (P28223 whole entry, looked up): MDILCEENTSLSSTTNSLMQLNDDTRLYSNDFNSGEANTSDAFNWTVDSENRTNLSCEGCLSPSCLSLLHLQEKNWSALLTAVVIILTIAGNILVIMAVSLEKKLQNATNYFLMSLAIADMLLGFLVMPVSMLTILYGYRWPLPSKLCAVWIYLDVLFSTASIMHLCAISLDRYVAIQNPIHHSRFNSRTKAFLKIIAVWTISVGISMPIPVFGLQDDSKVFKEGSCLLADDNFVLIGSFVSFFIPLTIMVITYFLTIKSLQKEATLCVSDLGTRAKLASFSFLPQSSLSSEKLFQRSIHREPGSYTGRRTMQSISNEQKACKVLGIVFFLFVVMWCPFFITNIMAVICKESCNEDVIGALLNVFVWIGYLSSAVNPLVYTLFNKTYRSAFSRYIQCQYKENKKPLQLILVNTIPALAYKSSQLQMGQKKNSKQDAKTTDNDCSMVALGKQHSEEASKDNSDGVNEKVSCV
Gonadotropin-releasing hormone receptor (Homo sapiens), sequence (P30968 whole entry, looked up): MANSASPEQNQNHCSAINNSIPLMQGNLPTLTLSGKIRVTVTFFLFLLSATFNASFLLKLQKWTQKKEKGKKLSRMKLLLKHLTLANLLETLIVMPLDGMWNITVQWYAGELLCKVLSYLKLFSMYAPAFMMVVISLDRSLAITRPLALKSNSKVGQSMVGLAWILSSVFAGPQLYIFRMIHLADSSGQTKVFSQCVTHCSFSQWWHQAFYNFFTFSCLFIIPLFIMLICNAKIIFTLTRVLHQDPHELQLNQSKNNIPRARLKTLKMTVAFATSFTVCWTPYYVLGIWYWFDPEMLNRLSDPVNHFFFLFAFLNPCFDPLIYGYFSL
Muscarinic acetylcholine receptor M1 (Homo sapiens), sequence (P11229 whole entry, looked up): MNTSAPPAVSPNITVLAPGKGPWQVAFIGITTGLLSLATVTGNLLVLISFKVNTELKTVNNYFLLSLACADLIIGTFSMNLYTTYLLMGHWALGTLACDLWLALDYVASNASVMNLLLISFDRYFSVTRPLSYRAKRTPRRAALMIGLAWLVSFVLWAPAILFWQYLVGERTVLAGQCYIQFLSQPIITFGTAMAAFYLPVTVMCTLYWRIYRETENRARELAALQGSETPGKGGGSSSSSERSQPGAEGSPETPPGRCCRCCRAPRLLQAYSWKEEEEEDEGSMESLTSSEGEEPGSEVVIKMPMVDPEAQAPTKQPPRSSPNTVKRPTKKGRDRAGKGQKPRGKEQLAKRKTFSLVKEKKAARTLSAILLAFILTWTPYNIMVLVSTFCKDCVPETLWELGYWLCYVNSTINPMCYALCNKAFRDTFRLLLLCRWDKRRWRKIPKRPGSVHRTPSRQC
D(2) dopamine receptor (Homo sapiens), sequence (P14416 whole entry, looked up): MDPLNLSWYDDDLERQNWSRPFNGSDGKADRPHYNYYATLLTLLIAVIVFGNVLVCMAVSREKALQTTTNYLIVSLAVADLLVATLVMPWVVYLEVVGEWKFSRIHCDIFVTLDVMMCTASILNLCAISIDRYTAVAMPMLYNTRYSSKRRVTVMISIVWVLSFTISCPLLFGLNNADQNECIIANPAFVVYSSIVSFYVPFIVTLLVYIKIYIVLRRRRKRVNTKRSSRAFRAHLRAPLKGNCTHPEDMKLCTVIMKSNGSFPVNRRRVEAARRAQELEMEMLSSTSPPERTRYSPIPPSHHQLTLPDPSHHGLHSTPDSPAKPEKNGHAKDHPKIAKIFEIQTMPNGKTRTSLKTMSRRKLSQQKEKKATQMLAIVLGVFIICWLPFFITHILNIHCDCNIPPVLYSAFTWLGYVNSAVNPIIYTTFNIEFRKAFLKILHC

As to `C[C@]12CC[C@H]3[C@@H](CCC4=CC(=O)CC[C@@H]43)[C@@H]1CC[C@@H]2OC(=O)CCc1ccccc1`, the Potency result in experiment [1], in experiment [2], in experiment [3], in experiment [4], in experiment [5] and in [6] was “inactive” in each case. Further, the Potency entry in experiment [7], in experiment [8], in [9], in experiment [10], in experiment [11] and in [12] was “inactive” each time. Moreover, the Potency result in experiment [13], in experiment [15], in experiment [16], in experiment [17], in experiment [18] and in [19] was “inactive” throughout. Further, in [14], the Potency is 2.31 µM (active).

In the case of `CCOC(=O)NC(C)(C)Cc1ccc(Cl)cc1`, the Potency entry in [1], in experiment [2], in experiment [3], in experiment [4], in experiment [5] and in experiment [6] was “inactive” throughout. Further, the Potency entry in experiment [7], in experiment [8], in experiment [9], in experiment [10], in experiment [11] and in experiment [12] was “inactive” throughout. Besides, the Potency entry in [13], in experiment [14], in experiment [15], in [16], in [18] and in experiment [19] was “inactive” throughout.

For `C[N+](C)(C)CC1CO1` (stereo not given), the Potency result in [1], in experiment [2], in experiment [3], in [4], in experiment [5] and in experiment [6] was “inactive” in each case. In addition, the Potency entry in [7], in experiment [8], in [9], in [10], in experiment [11] and in experiment [12] was “inactive” in each case. Further, the Potency result in experiment [13], in experiment [14], in experiment [16], in experiment [20], in [17] and in experiment [18] was “inactive” in each case. Also, the Potency result in experiment [19] is “inactive”.

For `N#Cc1ccc(N(CC(N)=O)CC(F)(F)F)cc1C(F)(F)F`, the Potency result in experiment [1], in experiment [2], in experiment [3], in experiment [4], in experiment [5] and in experiment [6] was “inactive” in each case. The Potency result in experiment [7], in experiment [8], in [9], in experiment [10], in experiment [11] and in experiment [12] was “inactive” throughout. For the same molecule, the Potency entry in [13], in experiment [14], in experiment [15], in experiment [16], in experiment [20] and in experiment [17] was “inactive” each time. Moreover, the Potency result in experiment [19] was “inactive”.

Turning to `CC(C)=CCOc1c2occc2cc2ccc(=O)oc12`, the Potency entry in experiment [1], in experiment [2], in [3], in experiment [4], in [5] and in experiment [6] was “inactive” throughout. Besides, the Potency result in experiment [7], in experiment [8], in experiment [9], in experiment [10], in [11] and in experiment [12] was “inactive” in each case. The Potency result in [13], in [14], in [15], in experiment [20], in [17] and in [18] was “inactive” each time. Moreover, in [19], the Potency result was “inactive”.

With `CCOC(=O)C(Cl)C(C)=O` (stereo not given), the Potency result in experiment [1], in experiment [2], in experiment [3], in [4], in experiment [5] and in [6] was “inactive” each time. In addition, the Potency entry in experiment [7], in experiment [8], in experiment [9], in experiment [10], in experiment [11] and in [12] was “inactive” throughout. Moreover, the Potency entry in experiment [15], in experiment [20], in experiment [17], in experiment [18] and in [19] was “inactive” each time. The Potency in experiment [14] was 4.26 µM (active).

Take `CC(Cc1ccccc1)NCCn1cnc2c1c(=O)n(C)c(=O)n2C` (stereo not given): the Potency result in experiment [1], in [2], in experiment [3], in experiment [4], in experiment [5] and in experiment [6] was “inactive” throughout. In addition, the Potency result in experiment [7], in experiment [8], in [9], in experiment [10], in experiment [11] and in experiment [12] was “inactive” each time. In addition, the Potency result in experiment [13], in experiment [16], in experiment [20], in experiment [17], in [18] and in experiment [19] was “inactive” in each case.

The values above are taken from PubChem BioAssay (Tox21).
